For 15 sequences, binding signal results are on record in publication PMC3218832.

What all share (assay): protein binding microarray; high values mean tight binding
Common to all, as to settings: dsDNA, one strand shown

The target of assay [1] is RELARELA (p65 homodimer) (Homo sapiens, UniProt Q04206 1-307).
Assay [2] addresses p50p50 homodimer (Homo sapiens, UniProt P19838 7-356).
Assay [3] deals with T1, p52p52 homodimer (Homo sapiens, UniProt Q00653 4-332).
T1 sequence: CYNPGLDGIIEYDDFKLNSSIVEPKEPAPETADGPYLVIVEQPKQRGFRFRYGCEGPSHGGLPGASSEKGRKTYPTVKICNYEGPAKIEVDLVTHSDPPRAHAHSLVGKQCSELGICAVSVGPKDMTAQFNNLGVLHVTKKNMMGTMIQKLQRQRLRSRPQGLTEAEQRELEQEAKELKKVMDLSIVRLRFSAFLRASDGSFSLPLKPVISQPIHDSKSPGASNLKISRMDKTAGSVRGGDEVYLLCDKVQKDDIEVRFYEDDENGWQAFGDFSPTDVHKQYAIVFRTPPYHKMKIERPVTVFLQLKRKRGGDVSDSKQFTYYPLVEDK

Assay [4] concerns the target RELA (p65) subunit of heterodimer;p50 subunit (Homo sapiens;Homo sapiens, UniProt Q04206;P19838 1-307;7-356).
Assay [5] concerns the target RELA (p65) subunit of heterodimer;p52 subunit (Homo sapiens;Homo sapiens, UniProt Q04206;Q00653 1-307;4-332).
Assay [6] concerns the target RELB subunit;p50 subunit (Homo sapiens;Homo sapiens, UniProt Q01201;P19838 120-401;7-356).
Assay [7] concerns the target T2, RELB subunit;p52 subunit (Homo sapiens;Homo sapiens, UniProt Q01201;Q00653 120-401;4-332).
T2 sequence 1: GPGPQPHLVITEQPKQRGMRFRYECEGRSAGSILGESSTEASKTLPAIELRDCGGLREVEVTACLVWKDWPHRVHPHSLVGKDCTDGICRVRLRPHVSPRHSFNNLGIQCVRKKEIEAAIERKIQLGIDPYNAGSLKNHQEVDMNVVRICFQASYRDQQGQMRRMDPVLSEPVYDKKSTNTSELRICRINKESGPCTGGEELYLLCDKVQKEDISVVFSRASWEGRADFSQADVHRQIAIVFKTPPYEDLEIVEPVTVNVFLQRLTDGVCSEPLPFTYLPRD
T2 sequence 2: T1 sequence

For assay [8], the target named is C-Rel subunit;p50 subunit (Homo sapiens;Homo sapiens, UniProt Q04864;P19838 1-285;7-356).
Assay [9] addresses T3, C-Rel subunit;p52 subunit (Homo sapiens;Homo sapiens, UniProt Q04864;Q00653 1-285;4-332).
T3 sequence 1: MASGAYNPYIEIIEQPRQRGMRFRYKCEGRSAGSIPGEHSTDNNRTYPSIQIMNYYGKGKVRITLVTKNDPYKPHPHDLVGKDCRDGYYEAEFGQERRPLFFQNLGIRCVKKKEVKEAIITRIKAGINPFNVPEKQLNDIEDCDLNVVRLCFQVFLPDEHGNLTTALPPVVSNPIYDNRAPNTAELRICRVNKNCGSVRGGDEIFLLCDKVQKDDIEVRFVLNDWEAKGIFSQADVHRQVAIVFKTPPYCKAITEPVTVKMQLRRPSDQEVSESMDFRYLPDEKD
T3 sequence 2: T1 sequence

Chain of p50p50 homodimer (P19838 7-356): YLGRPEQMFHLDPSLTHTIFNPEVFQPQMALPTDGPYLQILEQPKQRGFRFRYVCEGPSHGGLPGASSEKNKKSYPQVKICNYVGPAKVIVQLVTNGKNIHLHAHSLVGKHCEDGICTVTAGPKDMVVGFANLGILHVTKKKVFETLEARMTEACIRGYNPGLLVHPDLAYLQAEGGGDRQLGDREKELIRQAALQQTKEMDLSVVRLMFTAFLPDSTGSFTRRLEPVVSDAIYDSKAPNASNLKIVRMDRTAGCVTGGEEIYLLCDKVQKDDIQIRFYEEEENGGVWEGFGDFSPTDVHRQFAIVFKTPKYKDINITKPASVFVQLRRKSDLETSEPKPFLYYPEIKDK
Chain of RELARELA (p65 homodimer) (Q04206 1-307): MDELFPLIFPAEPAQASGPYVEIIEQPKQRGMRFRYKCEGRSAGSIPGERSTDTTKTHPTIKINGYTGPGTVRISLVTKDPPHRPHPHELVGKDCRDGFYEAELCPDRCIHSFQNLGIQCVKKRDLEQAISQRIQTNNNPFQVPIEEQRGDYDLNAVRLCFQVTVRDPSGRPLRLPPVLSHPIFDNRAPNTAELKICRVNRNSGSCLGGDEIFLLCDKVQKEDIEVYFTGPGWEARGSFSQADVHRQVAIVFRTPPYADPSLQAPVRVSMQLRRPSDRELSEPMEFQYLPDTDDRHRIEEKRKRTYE
Chain of RELA (p65) subunit of heterodimer;p50 subunit (Q04206 1-307, chain 1 of 2): as the sequence (Q04206 1-307) above
Chain of RELA (p65) subunit of heterodimer;p50 subunit (P19838 7-356, chain 2 of 2): as the sequence (P19838 7-356) above

With AAATTACTCCC, the binding signal is 0.447 z-score in [1]; 0.204 z-score in assay [2]; -0.0753 z-score in assay [3]; 0.132 z-score in [4]; -0.25 z-score in assay [5]; 0.146 z-score in assay [6]. The binding signal was -0.105 z-score in assay [7], 0.213 z-score in [8] and -0.11 z-score in assay [9].

With AGGATTGTCCT, the binding signal in assay [1] was 0.256 z-score; in assay [2], -1.5 z-score; in assay [3] it was -0.541 z-score; in [4] it was -0.736 z-score; in assay [5], -0.766 z-score; in assay [6], -0.86 z-score. The binding signal was -0.821 z-score in assay [7], -1.01 z-score in [8] and -0.483 z-score in assay [9].

In the case of AAAGGAACCCC, the binding signal was -0.25 z-score in assay [1]; 0.367 z-score in assay [2]; 0.122 z-score in assay [3]; 0.18 z-score in [4]; 0.127 z-score in assay [5]; 0.118 z-score in assay [6]. In addition, the binding signal in [7] came to 0.351 z-score; in assay [8], 0.41 z-score; in assay [9] it was 0.175 z-score.

CGGTATGTCCT: the binding signal in [1] was 0.15 z-score; in assay [2], -0.81 z-score; in [3], -0.37 z-score; in assay [4], -0.663 z-score; in [5] it was -0.702 z-score; in assay [6] it was -0.895 z-score. In addition, the binding signal in assay [7] was -0.675 z-score; in assay [8], -0.815 z-score; in [9], -0.489 z-score.

With AGATTATCCCT, the binding signal in [1] was 0.0615 z-score; in assay [2], 0.543 z-score; in assay [3], 0.486 z-score; in [4], 0.262 z-score; in [5], 0.522 z-score; in assay [6], 0.325 z-score. In addition, the results for the binding signal in assay [7], in assay [8] and in assay [9] were 0.392 z-score, 0.0293 z-score and 0.0511 z-score, respectively.

As for AGAAGTCTCCT, the binding signal in assay [1] is -0.456 z-score; in assay [2] it was -1.85 z-score; in [3] it was -0.738 z-score; in assay [4] it was -0.94 z-score; in assay [5] it was -0.879 z-score; in assay [6], -0.942 z-score. Further, the binding signal is -0.985 z-score in [7], -1.36 z-score in assay [8] and -0.926 z-score in assay [9].

For the sequence GGATGGCTCCT, the binding signal in assay [1] is -0.414 z-score; in assay [2] it was -1.51 z-score; in assay [3], -0.721 z-score; in assay [4] it was -1.07 z-score; in assay [5] it was -1.08 z-score; in assay [6], -1.19 z-score. Also, the figures for the binding signal in assay [7], in assay [8] and in [9] were -1.05 z-score, -1.64 z-score and -0.938 z-score, respectively.

As for CGATGTGTCCC, the binding signal in [1] is 0.341 z-score; in assay [2], -0.155 z-score; in assay [3], 0.228 z-score; in [4] it was 0.0812 z-score; in assay [5], 0.0701 z-score; in assay [6], -0.0289 z-score. Also, the binding signal in assay [7] was found to be 0.0454 z-score; in [8], 0.132 z-score; in [9], 0.074 z-score.

On to CGGTGGATCCC, for which the binding signal turned out to be 0.0568 z-score in [1]; 0.42 z-score in assay [2]; 2.32 z-score in [3]; 0.748 z-score in assay [4]; 1.33 z-score in assay [5]; 0.911 z-score in assay [6]. Also, the binding signal came out at 1.38 z-score in assay [7], 0.293 z-score in assay [8] and 1.43 z-score in assay [9].

With CGGGAAGCCCT, the binding signal in assay [1] was 0.636 z-score; in assay [2] it was -0.369 z-score; in assay [3], -0.0378 z-score; in assay [4], -0.188 z-score; in [5], 0.0317 z-score; in assay [6] it was -0.513 z-score. In addition, the values for the binding signal in assay [7], in [8] and in [9] were -0.178 z-score, -0.133 z-score and 0.19 z-score, respectively.

Consider GAGAAACCCCC, for which the binding signal in assay [1] stood at 1.35 z-score; in [2], 1.41 z-score; in assay [3], 2.15 z-score; in assay [4] it was 2.14 z-score; in assay [5] it was 2 z-score; in assay [6], 1.98 z-score. The binding signal in assay [7] came out at 2.04 z-score; in assay [8], 1.45 z-score; in assay [9] it was 2.14 z-score.

For the sequence AGAGGTTCCCC, the binding signal in [1] is 0.439 z-score; in assay [2], 1.06 z-score; in assay [3], 1.33 z-score; in [4] it was 1.54 z-score; in assay [5], 1.33 z-score; in assay [6], 1.41 z-score. Besides, the results for the binding signal in assay [7], in [8] and in assay [9] were 1.64 z-score, 1.37 z-score and 1.14 z-score, respectively.

For the sequence CAATGTCTCCC, the binding signal in assay [1] is -0.338 z-score; in assay [2] it was -0.647 z-score; in assay [3] it was -0.276 z-score; in assay [4] it was -0.405 z-score; in [5], -0.499 z-score; in [6] it was -0.294 z-score. The binding signal in assay [7] was -0.275 z-score; in assay [8], -0.53 z-score; in assay [9], -0.561 z-score.

On to GAGTGCGTCCT, for which the binding signal was -0.395 z-score in assay [1]; -1.33 z-score in assay [2]; -0.581 z-score in assay [3]; -0.981 z-score in assay [4]; -0.769 z-score in [5]; -0.991 z-score in assay [6]. Further, the binding signal in [7] was -0.844 z-score; in assay [8], -1.14 z-score; in assay [9], -0.662 z-score.

For the sequence GGGATTCTCCC, the binding signal stood at 2.28 z-score in assay [1]; 0.737 z-score in assay [2]; 2.84 z-score in assay [3]; 1.59 z-score in assay [4]; 2.15 z-score in assay [5]; 2.01 z-score in assay [6]. In addition, the binding signal turned out to be 1.67 z-score in [7], 1.41 z-score in [8] and 2 z-score in assay [9].
